Common to all, as to test: NCI-60 one-dose screen, 48 h (100 = growth as untreated, 0 = no growth, -100 = all killed)
One assay deals with NCI-H23 lung. As to conditions: 10 µM unless noted.
The test system of another assay is NCI-H226 lung. As to conditions: 10 µM unless noted.
A further assay has as its system NCI-H322M lung. The note with it: 10 µM unless noted.
In another assay the test system is HOP-62 NSCLC. The note with it: 10 µM unless noted.
The test system of another assay is NCI-H460 lung. The note with it: 10 µM unless noted.
A further assay has as its system HOP-92 NSCLC. The note with it: 10 µM.
The test system of the next assay is NCI-H522 lung. As to conditions: 10 µM unless noted.
The test system of the next assay is A549/ATCC NSCLC. As to conditions: 10 µM unless noted.
Another assay has as its system 786-0 renal. As to conditions: 10 µM unless noted.
A further assay concerns COLO 205 colon. The note with it: 10 µM unless noted.
For the next assay, the system named is DU-145 prostate. As to conditions: 10 µM unless noted.
In another assay the test system is K-562 leukemia. As to conditions: 10 µM unless noted.
In a further assay the test system is MALME-3M melanoma. As to conditions: 10 µM unless noted.
For another assay, the system named is MDA-MB-231 breast. The note with it: 10 µM unless noted.
The test system of the next assay is SF-268 CNS. The note with it: 10 µM unless noted.
The next assay has as its system SF-295 CNS. As to conditions: 10 µM unless noted.
The next assay deals with SF-539 CNS. The note with it: 10 µM unless noted.
Another assay relates to UACC-257 melanoma. The note with it: 10 µM unless noted.

Compounds without any hit were thinned out: in the full panel of roughly 83,000, 20% have a hit.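 Cell lines were cultured in 96-well plates, exposed to a single compound concentration, and assessed for percent growth 48 hours later.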 Values without a mark were called inactive. Active and inactive are the calls of the source. The calls were made as follows: active = growth percent below 10; inactive = the rest.

In the case of `O=C(NNc1nc2cc(F)c(F)cc2n2c(CN3CC4CNCC4C3)ccc12)c1ncccn1` (centres undefined), the growth is 26% in the assay on NCI-H23 lung; 10.6% in the assay with NCI-H226 lung; 27.8% in the assay with NCI-H322M lung; 0.597% (active) in the assay on HOP-62 NSCLC; 2.27% (active) in the assay with NCI-H460 lung; 20.2% in the assay on HOP-92 NSCLC. For the same compound, the growth was 0.166% (active) in the assay on NCI-H522 lung; 15.2% in the assay with A549/ATCC NSCLC; 9.75% (active) in the assay on 786-0 renal; 9.36% (active) in the assay on COLO 205 colon; 24% in the assay on DU-145 prostate; 9.16% (active) with K-562 leukemia. For the same compound, the growth with MALME-3M melanoma is 10.3%; in the assay with MDA-MB-231 breast, 38.7%; with SF-268 CNS, 19.7%; in the assay on SF-295 CNS, -14.5% (active); in the assay on SF-539 CNS, 6.72% (active); with UACC-257 melanoma it was 8.25% (active).
For the compound `O=C(O)c1ccc(-n2cc(CNc3cc(F)c(F)c(F)c3)c(-c3ccc(F)cc3)n2)cc1`, the growth in the assay with NCI-H23 lung was 90%; in the assay with NCI-H226 lung it was 101%; in the assay with NCI-H322M lung, 98%; with HOP-62 NSCLC, 113%; in the assay with NCI-H460 lung, 97.1%; in the assay with HOP-92 NSCLC, 108%. Further, the growth in the assay with NCI-H522 lung is 90.1%; with A549/ATCC NSCLC, 77.8%; with 786-0 renal, 109%; with COLO 205 colon, 131%; in the assay on DU-145 prostate, 98.3%; in the assay with K-562 leukemia it was 71.1%. Also, the growth was 76.5% with MALME-3M melanoma; 95.4% with MDA-MB-231 breast; 105% in the assay with SF-268 CNS; 72.3% in the assay on SF-295 CNS; 93.5% in the assay with SF-539 CNS; 105% in the assay on UACC-257 melanoma.
`CC(c1ccccc1)N1CSc2nc3ncncc3n2C1` (centres undefined): the growth with NCI-H23 lung was 24.1%; with NCI-H226 lung it was 48.8%; in the assay with NCI-H322M lung it was 40.9%; in the assay with HOP-62 NSCLC, 26.9%; in the assay with NCI-H460 lung it was 51.2%; with HOP-92 NSCLC it was 65.5%. Also, the growth with NCI-H522 lung was 38.2%; in the assay with A549/ATCC NSCLC, 72%; in the assay on 786-0 renal, 29.6%; in the assay with COLO 205 colon it was 32.8%; with DU-145 prostate it was 33.3%; in the assay with K-562 leukemia, 20.9%. The growth in the assay on MALME-3M melanoma was 38.2%; with MDA-MB-231 breast, 32.7%; with SF-268 CNS it was 28.4%; with SF-295 CNS, 21.6%; in the assay on SF-539 CNS, 23.5%; in the assay with UACC-257 melanoma, 44.5%.
As for `O=C(NNc1nc2cc(F)cc(F)c2n2cccc12)c1cnccn1`, the growth with NCI-H23 lung was 24.6%; with NCI-H226 lung it was 29.3%; in the assay on NCI-H322M lung, 30.2%; in the assay with HOP-62 NSCLC it was 14.5%; in the assay with NCI-H460 lung it was 1.69% (active); in the assay on HOP-92 NSCLC it was 26.1%. Besides, the growth in the assay with NCI-H522 lung is 0.755% (active); in the assay on A549/ATCC NSCLC it was 15%; with 786-0 renal, 14.3%; in the assay with COLO 205 colon, 6.31% (active); in the assay on DU-145 prostate, 22.4%; in the assay on K-562 leukemia it was 14.3%. Moreover, the growth is 23.1% in the assay with MALME-3M melanoma; 33.4% in the assay on MDA-MB-231 breast; 21.9% in the assay on SF-268 CNS; 10.9% with SF-295 CNS; 7.61% (active) with SF-539 CNS; 3.96% (active) in the assay on UACC-257 melanoma.
For the compound `N#Cc1cccc(CN2CCC3=C(C2)C(=O)N(Cc2ccc(Cl)cc2)C2=NCCCN23)c1`, the growth with NCI-H23 lung is 28.4%; in the assay on NCI-H226 lung, 39.9%; in the assay with NCI-H322M lung it was 48.8%; in the assay with HOP-62 NSCLC it was 26%; in the assay on NCI-H460 lung, 18.9%; in the assay with HOP-92 NSCLC, 26.1%. The growth was 14.4% in the assay with NCI-H522 lung; 29% with A549/ATCC NSCLC; 44.4% in the assay on 786-0 renal; -31% (active) in the assay on COLO 205 colon; 31.2% with DU-145 prostate; 22.5% in the assay on K-562 leukemia. The growth with MALME-3M melanoma is 46.7%; with MDA-MB-231 breast, 32.6%; with SF-268 CNS, 37.1%; with SF-295 CNS, 7.29% (active); with SF-539 CNS it was 40.5%; in the assay on UACC-257 melanoma it was 13.8%.
`COc1ccc(NC(=O)CSc2nnc(-c3ccc4nc(-c5ccc(OC)c(OC)c5)[nH]c4c3)o2)cc1OC`: the growth in the assay with NCI-H23 lung is 80.6%; in the assay with NCI-H226 lung, 93.1%; in the assay on NCI-H322M lung, 89.4%; in the assay on HOP-62 NSCLC, 98.8%; in the assay with NCI-H460 lung, 102%; in the assay on HOP-92 NSCLC, 85.6%. Besides, the growth with NCI-H522 lung is 95.1%; with A549/ATCC NSCLC, 101%; in the assay on 786-0 renal, 105%; with COLO 205 colon, 113%; in the assay on DU-145 prostate, 91.3%; in the assay with K-562 leukemia, 108%. Also, the growth was 83.3% with MALME-3M melanoma; 93.5% in the assay with MDA-MB-231 breast; 93.3% in the assay on SF-268 CNS; 107% in the assay on SF-295 CNS; 93.3% in the assay on SF-539 CNS; 106% with UACC-257 melanoma.
As for `Cc1c(Cl)cccc1S(=O)(=O)Nc1ccc2c(c1)C(=O)N(C1CCC(=O)NC1=O)C2=O` (centres undefined), the growth is 102% with NCI-H23 lung; 66.6% with NCI-H226 lung; 88.8% in the assay with NCI-H322M lung; 73.5% with HOP-62 NSCLC; 111% with NCI-H460 lung; 49% in the assay on HOP-92 NSCLC. The growth with NCI-H522 lung is 94.2%; in the assay with A549/ATCC NSCLC it was 104%; in the assay with 786-0 renal, 78.9%; in the assay on COLO 205 colon, 62.3%; in the assay on DU-145 prostate, 108%; in the assay on K-562 leukemia, 101%. The growth with MALME-3M melanoma was 55%; in the assay with MDA-MB-231 breast, 46.8%; in the assay with SF-268 CNS, 82.1%; in the assay with SF-295 CNS it was 91.7%; with SF-539 CNS it was 102%; in the assay on UACC-257 melanoma, 113%.
Consider `N/C(=N\C(N)=N\c1nc2ccccc2s1)c1ccc(C(F)(F)F)cc1`, for which the growth is 39% in the assay with NCI-H23 lung; 69.6% in the assay with NCI-H226 lung; 100% in the assay with NCI-H322M lung; 91% in the assay on HOP-62 NSCLC; 22.6% in the assay on NCI-H460 lung; 82.1% in the assay on HOP-92 NSCLC. The growth is 88.1% in the assay with NCI-H522 lung; 6.31% (active) with A549/ATCC NSCLC; 93% in the assay with 786-0 renal; 119% with COLO 205 colon; 80.1% with DU-145 prostate; 76.6% in the assay with K-562 leukemia. Also, the growth with MALME-3M melanoma is 101%; in the assay on MDA-MB-231 breast, 84.5%; with SF-268 CNS it was 74.3%; with SF-295 CNS, 69%; in the assay on SF-539 CNS it was 98.7%; in the assay with UACC-257 melanoma, 115%.
